The full ranking holds about 25,000 sequences; the median of “ln(normalized median fluorescence intensity)” is about 7.1, and the highest 2% start at about 10. What follows is part of a selection rich in the highest values, with near analogues and random picks from the rest.

The record followed here is the supplement of paper PMC11417369.

The test system of the experiment is PfSIP2 AP2 domain 1 (GST-tagged). Nature of the experiment: gcPBM binding intensity (ln(normalized median fluorescence intensity)); higher = stronger DNA binding. The method, boiled down:
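GST-tagged P. falciparum DNA-binding domains, expressed in E. coli (about 25 μg on average), were applied for 1 h to an Agilent 4 × 180k array of primer-extended double-stranded 36-bp intergenic genomic probes plus negative controls. The binding buffer was 1× PBS with 1% milk, 0.2 mg/ml BSA, 0.5% salmon testes DNA and 0.03% Triton X-100. Bound protein was detected with Alexa488 anti-GST antibody and scanned at 488 nm. Binding intensity is the highest Masliner-normalised natural-log median intensity across replicate spots of either probe orientation.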
On to ATATATATATATTTCGTGCACTGATAATATTATTTT, for which the “gcPBM binding intensity (ln)” value was found to be 10.2. Turning to TTTATAAAGGGAAAGGTGCAAAAGGTGAAAGTTTTA, the “gcPBM binding intensity (ln)” value came out at 10.8. With “GTGTTAATTTTAAATTGTACAAAATTTATATGATTT [XGTACX_site348]”, the “gcPBM binding intensity (ln)” value is 7.19. For the sequence TTTTTTTTTTTGTGGGTGCGTTTATAAAAACAGGAA, the “gcPBM binding intensity (ln)” value was 11.1. As to “CATACAATAAATATGGTGCATTTTATGTAACCGTTT [GTGCAC_site9420]”, the “gcPBM binding intensity (ln)” value was 10.4.

On to “TACAACAATTTTTGCACACACCAAAACATAAAATAA [CACACA_site4964]”, for which the “gcPBM binding intensity (ln)” value is 7.52. To “ATGAACTAAACTAATCGTACAATAAGTTTTATTATA [XGTACX_site4891]” belongs 6.84; to “CGGACATACATAGGAACATGCAAAATTTTTTATTTT [TGCATGCA_site575]”, 6.78.

As for “AGGTTATAAATAAATACACACATACAAAAATATGAC [CACACA_site4773]”, the “gcPBM binding intensity (ln)” value was 6.94.

Turning to “TTCATTGTGTTAACGGTGCATATATTTTTTCACCGT [GTGCAC_site9464]”, the “gcPBM binding intensity (ln)” value came to 10.3. As for “AATAATAAAATAAAGGCATGCACAATATGCTATAAA [TGCATGCA_site645]”, the figure is 7.49; as for “AAATAAAAAAAGAAACGTACATATATTGGTTTCGTC [XGTACX_site3510]”, 6.96. To “TGATAAGTATACTAAAGTACATGAAAAATAACTTCC [XGTACX_site6908]” belongs 6.87. To “ATATATATTAATTTTGTGCACAAATGGAAATGTTTG [GTGCAC_site9971]” belongs 8.34.

As for “ATATTATATATATAGGTGCGAGTATTTTATAAATAT [GTGCAC_site9889]”, the “gcPBM binding intensity (ln)” value amounted to 9.06. Consider “TATATTAACAAAATGGTGCAATAATTTCTATATTAT [GTGCAC_site9857]”, for which the “gcPBM binding intensity (ln)” value is 10.4. To “CATACATACAGATATACACACATATATAATAATATA [CACACA_site5477]” belongs 7.14; to “AAAAAAAAAACATACACACACACAAATATTTATATA [CACACA_site437]”, 6.94. As to “TTTTATAAATACACACGTACGTGTGCATAACGTTTT [XGTACX_site3199]”, the “gcPBM binding intensity (ln)” value was determined as 7.21. As for “AATTTATTTTTAAAAAGTACATACTTAAGAAAACGA [XGTACX_site3660]”, the figure is 7.59; as for “AAAAAGAATAAATAAATAAATAAATATATATATATA [GTGCAC_negctrl_site584]”, 9.47.

Consider “ATATTTATATATAGTAGTACTTTCAATAATTTAAAT [XGTACX_site7276]”, for which the “gcPBM binding intensity (ln)” value came out at 7.05.

In the case of ATTTATTTTAAATAAGTGCAAAATGGTTATAAATAA, the “gcPBM binding intensity (ln)” value amounted to 8.23. Consider AAATATTATAAAAAGGTGCATTTTTATTATATGAGT, for which the “gcPBM binding intensity (ln)” value came out at 11.

In the case of “TAAATAGGAAAACCTATACACACTTTAAAAAAAATA [CACACA_site1621]”, the “gcPBM binding intensity (ln)” value turned out to be 6.75. To “AAATAAAGAATATAAATACACACTTAAATATATATT [CACACA_site4007]” belongs 6.73.

As for “CATATAATAAATAATTGTACTTGATATAATATTATG [XGTACX_site3562]”, the “gcPBM binding intensity (ln)” value came to 6.91. In the case of “AAAAATAAAGGGTGTGCACACAAAAATATATATATA [CACACA_site1727]”, the “gcPBM binding intensity (ln)” value stood at 9.1. As for “TTAAATTACTAATGTGCACACATACTAACGTTTAAA [CACACA_site3573]”, the figure is 9.21.

Turning to ACACACAATACAAAAGTGCATATAATAATTAATCAT, the “gcPBM binding intensity (ln)” value came to 8.76. “TTTTCTAAATAAATAGTGCATTTATTATATATACAT [GTGCAC_site9766]”: the “gcPBM binding intensity (ln)” value worked out at 9.15.

As for “GGAATAGTCGGGTGCATACACACCTTAAATATAATA [CACACA_site1081]”, the “gcPBM binding intensity (ln)” value was 11.4.

For “ATAAATGAACAAGTGGCACACACACCGTATAACTAA [CACACA_site9047]”, the “gcPBM binding intensity (ln)” value was 6.91.

In the case of “TATTCAGGTCCAATGGTGCAATATATTTTTGTAATA [GTGCAC_site9607]”, the “gcPBM binding intensity (ln)” value is 10.5. In the case of “TATTTATATGTATATACATGCACATATATATGAAAC [TGCATGCA_site1005]”, the “gcPBM binding intensity (ln)” value turned out to be 7.7. To “TAATAAGTACCTTTTGCATGTGGCACGCTTTTTTTT [TGCATGCA_site573]” belongs 6.75; to “GCAAGGTCCACACTGGTGCATTAAAAATAAAATATA [GTGCAC_site9956]”, 10.4; to AAATAGTTGTTAAAGGTGCACAATATGGATATAAGA, 11.2. For the sequence “TAATTATTTTAAAAAGTGCATTAAAAGATATTAAAT [GTGCAC_site9694]”, the “gcPBM binding intensity (ln)” value came out at 8.22. Consider “TATATATTATACACGTGTACACATTATAACAATATA [XGTACX_site7799]”, for which the “gcPBM binding intensity (ln)” value amounted to 7.4. As for “AAAAAAAAATATAACAGTACATAAACATATGAATAT [XGTACX_site7093]”, the figure is 6.91. Consider “TATATGTTTACTTAATGTACTTACATTTTTATAACA [XGTACX_site1100]”, for which the “gcPBM binding intensity (ln)” value came to 6.91. Regarding “TTTATATATTATTAATGTACAAAATTTTTATTGCAT [XGTACX_site3329]”, the “gcPBM binding intensity (ln)” value stood at 6.96. Take “ACAAATACAAAAAAAGGTACACACATAATATATTTA [XGTACX_site5515]”: the “gcPBM binding intensity (ln)” value came to 7.04. With “AGGTAGAAAAAAGACACACACATTATGTATATATAT [CACACA_site377]”, the “gcPBM binding intensity (ln)” value was 7.6. Take “AACTCATAGCGGTGTGCACACAAAAAATTAAAAAAA [CACACA_site3033]”: the “gcPBM binding intensity (ln)” value was 8.94.
